Records with an inconclusive call do not appear. A number with no mark means an inactive call. The source made the active and inactive calls. Calls follow the shape of the dose curve; as a rule, active = well fitted curve in the direction sought with a large enough effect; inconclusive = small, poorly fitted or top-dose-only effect, or another doubt; inactive = no such curve, though single readings can be large; an effect the other way counts as inactive or inconclusive.

For the first experiment, the target named is Voltage-gated inwardly rectifying potassium channel KCNH2 (Homo sapiens) (UniProt Q12809). In words: qHTS Assay for Small Molecule Inhibitors of the Human hERG Channel Activity (AID 588834).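 Also: lower thallium flux fluorescence means stronger hERG block; nearly all actives have a fitted effect of over 50% in size.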 Also: potency is read from the fitted curve at half-maximal effect. As to activity change, negative = inhibition: top concentration of the series differs between compounds; % is scaled to controls: 0 for no effect and ±100 for the full control effect. As to conditions: U2OS BacMam hERG, FluxOR thallium flux fluorescence; series mostly up to 46.1 µM; activity change, negative = inhibition: at the top concentration. The essentials: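 Thallium serves as surrogate for K+ influx through BacMam-delivered hERG in U2OS cells. Compounds are added for about 10 minutes after dye loading; stimulation buffer then starts flux, monitored kinetically on FDSS.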
Voltage-gated inwardly rectifying potassium channel KCNH2 (Homo sapiens), sequence (Q12809 whole entry, looked up): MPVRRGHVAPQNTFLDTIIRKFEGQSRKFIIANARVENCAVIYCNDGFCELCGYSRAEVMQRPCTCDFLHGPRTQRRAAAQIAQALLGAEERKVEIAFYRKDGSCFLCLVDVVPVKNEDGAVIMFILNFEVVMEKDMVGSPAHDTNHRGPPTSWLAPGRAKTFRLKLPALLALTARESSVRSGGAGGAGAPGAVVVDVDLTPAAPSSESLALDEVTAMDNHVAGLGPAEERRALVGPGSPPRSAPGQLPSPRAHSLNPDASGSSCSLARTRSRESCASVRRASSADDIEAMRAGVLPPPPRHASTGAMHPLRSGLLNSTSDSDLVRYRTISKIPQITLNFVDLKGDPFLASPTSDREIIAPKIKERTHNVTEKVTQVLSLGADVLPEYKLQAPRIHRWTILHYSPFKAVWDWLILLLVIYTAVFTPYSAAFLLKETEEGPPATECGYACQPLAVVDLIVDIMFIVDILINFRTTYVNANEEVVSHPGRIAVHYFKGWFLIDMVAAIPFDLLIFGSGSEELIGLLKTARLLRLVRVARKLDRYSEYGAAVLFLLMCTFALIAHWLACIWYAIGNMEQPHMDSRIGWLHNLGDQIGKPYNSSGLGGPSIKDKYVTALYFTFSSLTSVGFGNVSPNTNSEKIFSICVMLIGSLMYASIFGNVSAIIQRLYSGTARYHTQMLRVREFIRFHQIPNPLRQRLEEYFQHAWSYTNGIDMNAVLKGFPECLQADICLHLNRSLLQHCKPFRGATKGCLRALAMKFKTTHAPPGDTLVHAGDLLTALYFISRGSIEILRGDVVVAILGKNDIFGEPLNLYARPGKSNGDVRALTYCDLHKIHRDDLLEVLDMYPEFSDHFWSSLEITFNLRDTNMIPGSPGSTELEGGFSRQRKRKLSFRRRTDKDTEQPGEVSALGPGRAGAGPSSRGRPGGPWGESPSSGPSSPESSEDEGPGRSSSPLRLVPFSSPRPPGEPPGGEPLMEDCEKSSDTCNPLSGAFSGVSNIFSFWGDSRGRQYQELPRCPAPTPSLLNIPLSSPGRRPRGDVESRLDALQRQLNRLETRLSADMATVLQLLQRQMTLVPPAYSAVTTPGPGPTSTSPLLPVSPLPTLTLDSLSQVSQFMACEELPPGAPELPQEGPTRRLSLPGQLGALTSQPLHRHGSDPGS
A general note: Quantitative high-throughput screening tests each substance at several concentrations.
As for `NCc1cc(=O)[nH]o1`, the “activity change, negative = inhibition” value is 2.67%.

Regarding `NCCc1c[nH]c2ccccc12`, the “activity change, negative = inhibition” value is -17.9%.

As for `NC(N)=NOCCC(N)C(=O)O` (centres undefined), the “activity change, negative = inhibition” value was 9.86%.

Consider `S=C(NC1CCCCC1)N1CCC(c2cnc[nH]2)CC1`, for which the “activity change, negative = inhibition” value was -25.4%.

As for `CCCN1CCC[C@H](c2cccc(O)c2)C1`, the “activity change, negative = inhibition” value is 3.52%.

As for `CC(=O)NCCc1c[nH]c2ccccc12`, the “activity change, negative = inhibition” value was 16.2%.

As to `NCCc1c[nH]c2ccc(O)cc12`, the “activity change, negative = inhibition” value was -9.9%.

Take `CC(C)NC(C)Cc1ccc(I)cc1` (centres undefined): the Potency was 8910 nM (active).

For `NC(CP(=O)(O)O)C(=O)O` (centres undefined), the “activity change, negative = inhibition” value is 21.6%.

Consider `C[C@@H]1O[C@H](C[N+](C)(C)C)C[C@H]1O`, for which the “activity change, negative = inhibition” value is -1.44%.

Take `c1ccc(CCCN2CCN(CCOC(c3ccccc3)c3ccccc3)CC2)cc1`: the Potency is 501 nM (active).

On to `O=C(O)Cc1cnc[nH]1`, for which the “activity change, negative = inhibition” value is 10.9%.

In the case of `C[C@]12N[C@H](Cc3ccccc31)c1ccccc12`, the Potency entry is “inactive”.

`O=C(O)[C@@H]1CCN1`: the “activity change, negative = inhibition” value was 18.8%.

For `c1ccc2sc(C3(N4CCCCC4)CCCCC3)cc2c1`, the Potency is 2820 nM (active).

Turning to `COc1ccc2c(c[n+](C)c3c4cc5c(cc4ccc23)OCO5)c1OC`, the “activity change, negative = inhibition” value was -8.11%.

`C[C@]12CCC(=O)C(O)=C1CC[C@@H]1[C@H]3CCC(=O)[C@@]3(C)CC[C@@H]12`: the “activity change, negative = inhibition” value is -3.41%.

As to `C[N+]1(C)C2CCC1CC(OC(=O)C(CO)c1ccccc1)C2` (centres undefined), the Potency entry is “inactive”.

With `Oc1ccc2c3c1O[C@H]1c4[nH]c5c(c4C[C@@]4(O)[C@@H](C2)N(CC2CC2)CC[C@]314)C[C@@]1(O)[C@H]2Cc3ccc(O)c4c3[C@@]1(CCN2CC1CC1)[C@H]5O4`, the “activity change, negative = inhibition” value is -2%.

As to `C[C@]12CCC3C(CC[C@H]4C[C@H](O)CC[C@]34C)C1CC[C@@H]2C(=O)CO` (some centres undefined), the “activity change, negative = inhibition” value was 14.7%.

As to `O=C1CCCN1CC#CCN1CCCC1`, the “activity change, negative = inhibition” value is -2.36%.

Regarding `Cn1cnc(CCN)c1`, the “activity change, negative = inhibition” value is -2.11%.

As to `O=C(O)CC[N+](=O)[O-]`, the “activity change, negative = inhibition” value is 8.93%.

For `CCCN(CCC)[C@@H]1CCc2ccc(O)cc2C1`, the Potency is 2510 nM (active).

For `CC(C)Oc1cccnc1N(C)C1CCN(Cc2ccccc2)CC1`, the Potency was 6310 nM (active).

Regarding `NC(=O)CN1CC(O)CC1=O` (centres undefined), the “activity change, negative = inhibition” value was 10.6%.

Regarding `CCCCc1ccc(C(=O)O)nc1`, the “activity change, negative = inhibition” value was -41.8%.

With `Cc1nccc2c1[nH]c1ccccc12`, the “activity change, negative = inhibition” value was -23.6%.

Consider `COc1cc(C(O)CN)ccc1O` (centres undefined), for which the “activity change, negative = inhibition” value is 5.74%.

Take `NC1CC1c1ccccc1` (centres undefined): the “activity change, negative = inhibition” value was -12.9%.

System in a further experiment: not listed separately
In words: S16 Schwann cell viability assay (CellTiter-Glo assay) (AID 624031).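 Also: plate controls were DMSO-treated cells for no effect and cell-free wells for full effect; nearly all actives have a fitted effect of over 70% in size.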 As to conditions: S16 rat Schwann cells viability, 24 h; series mostly up to 57.5 µM; activity change, negative = cytotoxicity: at the top concentration. The essentials:
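Native S16 Schwann cells (rat), serum-containing medium, overnight attachment then 24 h drug exposure at 37 °C/5% CO2. CellTiter-Glo ATP signal; normalized to cell-free and vehicle wells.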
On the technique in general: ATP-based viability assays read luminescence as a measure of living cells.
Take `CCCN1CCC[C@H](c2cccc(O)c2)C1`: the “activity change, negative = cytotoxicity” value was -4.12%.

`CC(C)NC(C)Cc1ccc(I)cc1` (centres undefined): the “activity change, negative = cytotoxicity” value is 3.39%.

Consider `NC(=O)CN1CC(O)CC1=O` (centres undefined), for which the “activity change, negative = cytotoxicity” value is 1.72%.

For the compound `CCCCc1ccc(C(=O)O)nc1`, the “activity change, negative = cytotoxicity” value is -15.9%.

Source of the values: PubChem BioAssay (NCATS).
